Measurements published in the supplement of paper PMC10849652.
Targets with a hit are over-represented here; the source holds about 8,800 in all. About 0.5% of all pairs of compound and target were hits. Unmarked numbers belong to inactive results.

Columns and labels:
Test in all cases: log2 fold change, soluble protein after heating vs DMSO (PISA); higher = thermal stabilisation; K562 lysate, 10 uM; active = over 0.2 and 3.5 SD of the protein, either way, in both replicates (recomputed)
lapatinib = compound: CS(=O)(=O)CCNCc1ccc(-c2ccc3ncnc(Nc4ccc(OCc5cccc(F)c5)c(Cl)c4)c3c2)o1 [lapatinib]
Outline: (§1)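 Values give the log-two fold change in thermal stability against solvent controls, from duplicates. Crude K562 extract at 1 mg/mL protein, made by dounce homogenisation in PBS pH 7.4 with 1 mM MgCl2, was treated with 10 μM compound for 30 min. After 3 min heating across 48°C-58°C, aliquots were pooled, adjusted to 0.5% NP-40 at 4°C and centrifuged at 21,000xg for 90 min. The supernatant was measured by TMTpro 16plex LC-MS/MS with channel sums equalised.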

pictilisib = compound: CS(=O)(=O)N1CCN(Cc2cc3nc(-c4cccc5[nH]ncc45)nc(N4CCOCC4)c3s2)CC1 [pictilisib]
Outline: as §1

[1] = compound: C[C@H](C1=CC=C(C=C1)C(=O)NC2=C3C=CNC3=NC=C2)N
Outline: as §1

duvelisib = compound: C[C@H](Nc1ncnc2nc[nH]c12)c1cc2cccc(Cl)c2c(=O)n1-c1ccccc1 [duvelisib]
Outline: as §1

gandotinib = compound: Cc1cc(Nc2cc(CN3CCOCC3)c3nc(C)c(Cc4ccc(Cl)cc4F)n3n2)n[nH]1 [gandotinib]
Outline: as §1

tozasertib = compound: Cc1cc(Nc2cc(N3CCN(C)CC3)nc(Sc3ccc(NC(=O)C4CC4)cc3)n2)n[nH]1 [tozasertib]
Outline: as §1

bafetinib = compound: Cc1ccc(NC(=O)c2ccc(CN3CC[C@H](N(C)C)C3)c(C(F)(F)F)c2)cc1Nc1nccc(-c2cncnc2)n1 [bafetinib]
Outline: as §1

[2] = compound: Cc1cccc(CC(=O)N2CCc3c2ccc(-c2cn(C)c4ncnc(N)c24)c3F)n1
Outline: as §1

nilotinib = compound: Cc1cn(-c2cc(NC(=O)c3ccc(C)c(Nc4nccc(-c5cccnc5)n4)c3)cc(C(F)(F)F)c2)cn1 [nilotinib]
Outline: as §1

[3] = compound: Cc1nc(Nc2n[nH]c3c2CN(C(=O)N[C@H](CN(C)C)c2ccccc2)C3(C)C)c2sccc2n1
Outline: as §1

dasatinib = compound: Cc1nc(Nc2ncc(C(=O)Nc3c(C)cccc3Cl)s2)cc(N2CCN(CCO)CC2)n1 [dasatinib]
Outline: as §1

[4] = compound: Cc1ncc(-c2ccnc(Nc3ccc(S(C)(=O)=O)cc3)n2)n1C(C)C
Outline: as §1

[5] = compound: Cn1cc(-c2ccc3c(c2)CCN3C(=O)Cc2cccc(C(F)(F)F)c2)c2c(N)ncnc21
Outline: as §1

tipifarnib = compound: Cn1cncc1[C@@](N)(c1ccc(Cl)cc1)c1ccc2c(c1)c(-c1cccc(Cl)c1)cc(=O)n2C [tipifarnib]
Outline: as §1

[6] = compound: NC(=O)c1cnc(N[C@@H]2CCCC[C@@H]2N)nc1Nc1cccc(-n2nccn2)c1
Outline: as §1

[7] = compound: NC1(c2ccc(-c3nc4ccn5c(=O)[nH]nc5c4cc3-c3ccccc3)cc2)CCC1
Outline: as §1

crizotinib = compound: C[C@@H](Oc1cc(-c2cnn(C3CCNCC3)c2)cnc1N)c1c(Cl)ccc(F)c1Cl [crizotinib]
Outline: as §1

doramapimod = compound: Cc1ccc(-n2nc(C(C)(C)C)cc2NC(=O)Nc2ccc(OCCN3CCOCC3)c3ccccc23)cc1 [doramapimod]
Outline: as §1

quisinostat = compound: Cn1cc(CNCC2CCN(c3ncc(C(=O)NO)cn3)CC2)c2ccccc21 [quisinostat]
Outline: as §1

[8] = compound: NC(=O)Nc1cc(-c2cccc(F)c2)sc1C(=O)N[C@H]1CCCNC1
Outline: as §1

UniProt Q9Y4H2, sequence (Q9Y4H2 whole entry, looked up): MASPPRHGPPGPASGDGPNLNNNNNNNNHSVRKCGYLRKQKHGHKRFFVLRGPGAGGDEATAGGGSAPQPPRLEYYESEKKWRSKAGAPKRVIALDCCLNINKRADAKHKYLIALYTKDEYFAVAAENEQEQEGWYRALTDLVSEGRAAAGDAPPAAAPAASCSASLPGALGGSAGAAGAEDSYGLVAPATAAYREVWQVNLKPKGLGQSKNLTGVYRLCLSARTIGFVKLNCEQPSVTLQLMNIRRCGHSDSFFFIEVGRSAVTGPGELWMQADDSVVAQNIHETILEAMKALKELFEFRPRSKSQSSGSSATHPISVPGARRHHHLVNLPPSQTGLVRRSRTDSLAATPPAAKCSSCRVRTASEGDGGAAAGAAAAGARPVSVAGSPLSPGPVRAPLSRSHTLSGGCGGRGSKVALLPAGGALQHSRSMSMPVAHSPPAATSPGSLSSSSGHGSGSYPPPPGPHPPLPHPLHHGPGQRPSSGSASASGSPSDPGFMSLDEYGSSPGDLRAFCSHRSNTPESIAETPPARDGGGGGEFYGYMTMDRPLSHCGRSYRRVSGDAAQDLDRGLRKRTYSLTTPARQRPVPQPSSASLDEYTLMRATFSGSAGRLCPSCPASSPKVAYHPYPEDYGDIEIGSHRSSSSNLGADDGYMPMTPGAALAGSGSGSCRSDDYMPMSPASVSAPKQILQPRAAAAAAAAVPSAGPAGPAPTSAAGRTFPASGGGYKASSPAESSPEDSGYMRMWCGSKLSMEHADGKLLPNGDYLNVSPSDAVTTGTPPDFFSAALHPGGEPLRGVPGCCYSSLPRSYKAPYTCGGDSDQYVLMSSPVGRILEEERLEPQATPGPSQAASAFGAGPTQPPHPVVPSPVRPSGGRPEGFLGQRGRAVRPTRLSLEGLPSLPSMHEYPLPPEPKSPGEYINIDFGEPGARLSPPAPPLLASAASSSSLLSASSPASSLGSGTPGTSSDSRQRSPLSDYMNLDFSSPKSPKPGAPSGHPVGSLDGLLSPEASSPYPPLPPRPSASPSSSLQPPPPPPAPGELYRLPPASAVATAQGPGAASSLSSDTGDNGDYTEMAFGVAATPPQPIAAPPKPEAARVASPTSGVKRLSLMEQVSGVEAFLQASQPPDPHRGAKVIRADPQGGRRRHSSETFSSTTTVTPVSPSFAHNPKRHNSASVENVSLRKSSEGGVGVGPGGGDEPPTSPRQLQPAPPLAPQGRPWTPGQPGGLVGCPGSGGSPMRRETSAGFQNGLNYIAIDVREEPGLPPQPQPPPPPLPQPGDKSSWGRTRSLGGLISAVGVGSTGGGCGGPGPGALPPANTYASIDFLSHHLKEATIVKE
UniProt Q9H079, sequence (Q9H079 whole entry, looked up): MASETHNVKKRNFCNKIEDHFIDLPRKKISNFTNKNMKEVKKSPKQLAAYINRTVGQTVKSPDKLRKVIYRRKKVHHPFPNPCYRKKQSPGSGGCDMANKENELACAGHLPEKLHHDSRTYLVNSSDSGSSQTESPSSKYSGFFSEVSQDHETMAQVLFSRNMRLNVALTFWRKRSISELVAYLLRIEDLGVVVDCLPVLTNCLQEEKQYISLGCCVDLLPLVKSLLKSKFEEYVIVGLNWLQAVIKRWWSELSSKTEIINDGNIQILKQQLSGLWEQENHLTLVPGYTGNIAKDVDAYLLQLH
UniProt Q9NSC5, sequence (Q9NSC5 whole entry, looked up): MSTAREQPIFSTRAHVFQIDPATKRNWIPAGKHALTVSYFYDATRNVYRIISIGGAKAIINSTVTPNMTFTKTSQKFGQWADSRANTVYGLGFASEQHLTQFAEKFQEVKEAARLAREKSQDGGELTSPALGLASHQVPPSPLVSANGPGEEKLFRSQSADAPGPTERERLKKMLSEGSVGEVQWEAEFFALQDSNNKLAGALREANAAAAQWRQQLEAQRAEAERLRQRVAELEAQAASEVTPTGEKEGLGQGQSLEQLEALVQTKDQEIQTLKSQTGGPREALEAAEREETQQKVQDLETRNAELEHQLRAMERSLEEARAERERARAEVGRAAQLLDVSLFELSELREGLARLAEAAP
UniProt Q9P2P5, sequence (Q9P2P5 whole entry, looked up): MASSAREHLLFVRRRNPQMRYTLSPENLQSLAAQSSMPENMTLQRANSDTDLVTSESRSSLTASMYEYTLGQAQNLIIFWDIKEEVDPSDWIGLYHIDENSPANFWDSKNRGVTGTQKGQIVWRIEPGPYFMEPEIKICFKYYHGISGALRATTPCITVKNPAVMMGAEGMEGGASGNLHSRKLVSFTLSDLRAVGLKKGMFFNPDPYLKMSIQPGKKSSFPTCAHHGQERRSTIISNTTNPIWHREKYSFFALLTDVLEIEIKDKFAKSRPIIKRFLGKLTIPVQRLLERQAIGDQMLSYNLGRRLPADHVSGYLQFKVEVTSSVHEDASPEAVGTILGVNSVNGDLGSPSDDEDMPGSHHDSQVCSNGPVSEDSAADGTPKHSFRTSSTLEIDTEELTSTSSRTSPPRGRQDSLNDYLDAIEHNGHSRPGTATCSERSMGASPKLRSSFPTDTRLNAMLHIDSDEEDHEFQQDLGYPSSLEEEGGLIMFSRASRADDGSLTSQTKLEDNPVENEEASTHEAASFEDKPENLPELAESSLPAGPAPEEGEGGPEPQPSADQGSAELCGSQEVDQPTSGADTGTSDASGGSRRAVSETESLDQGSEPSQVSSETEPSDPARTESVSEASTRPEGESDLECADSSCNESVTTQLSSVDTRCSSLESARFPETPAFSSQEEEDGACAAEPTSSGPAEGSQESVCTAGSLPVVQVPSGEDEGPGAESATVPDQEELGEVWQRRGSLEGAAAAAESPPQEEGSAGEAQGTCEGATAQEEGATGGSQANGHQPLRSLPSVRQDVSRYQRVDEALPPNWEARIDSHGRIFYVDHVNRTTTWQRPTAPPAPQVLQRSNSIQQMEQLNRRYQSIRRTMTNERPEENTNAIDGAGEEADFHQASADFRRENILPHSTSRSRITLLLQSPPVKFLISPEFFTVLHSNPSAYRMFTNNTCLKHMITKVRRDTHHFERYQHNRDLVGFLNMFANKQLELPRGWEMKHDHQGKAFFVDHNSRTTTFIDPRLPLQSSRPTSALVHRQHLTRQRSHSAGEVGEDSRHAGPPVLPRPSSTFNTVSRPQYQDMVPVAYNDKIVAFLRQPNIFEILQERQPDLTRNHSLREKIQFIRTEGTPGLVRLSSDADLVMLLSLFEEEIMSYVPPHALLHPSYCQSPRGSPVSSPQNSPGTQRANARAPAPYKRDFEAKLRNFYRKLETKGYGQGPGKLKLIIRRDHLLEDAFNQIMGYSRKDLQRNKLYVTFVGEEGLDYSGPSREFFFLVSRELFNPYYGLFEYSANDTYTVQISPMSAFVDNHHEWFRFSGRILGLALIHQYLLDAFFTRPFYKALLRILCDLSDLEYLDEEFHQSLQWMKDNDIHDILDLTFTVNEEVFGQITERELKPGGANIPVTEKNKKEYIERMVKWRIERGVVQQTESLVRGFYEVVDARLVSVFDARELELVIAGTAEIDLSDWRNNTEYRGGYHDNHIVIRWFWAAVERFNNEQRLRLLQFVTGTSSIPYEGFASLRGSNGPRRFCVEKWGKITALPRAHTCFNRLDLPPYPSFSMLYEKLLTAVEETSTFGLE
UniProt Q99795, sequence (Q99795 whole entry, looked up): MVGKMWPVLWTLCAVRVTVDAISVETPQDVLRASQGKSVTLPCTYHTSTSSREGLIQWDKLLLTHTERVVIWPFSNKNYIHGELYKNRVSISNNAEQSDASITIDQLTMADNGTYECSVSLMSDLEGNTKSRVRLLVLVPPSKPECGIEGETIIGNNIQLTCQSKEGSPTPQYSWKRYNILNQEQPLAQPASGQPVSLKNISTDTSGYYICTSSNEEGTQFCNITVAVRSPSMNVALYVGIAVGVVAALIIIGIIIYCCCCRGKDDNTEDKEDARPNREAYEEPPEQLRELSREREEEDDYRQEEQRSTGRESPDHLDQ
UniProt P17096, sequence (P17096 whole entry, looked up): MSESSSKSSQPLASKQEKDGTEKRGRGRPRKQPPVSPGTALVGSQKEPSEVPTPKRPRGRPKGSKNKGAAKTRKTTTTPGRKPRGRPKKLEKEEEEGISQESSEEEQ
UniProt Q96A47, sequence (Q96A47 whole entry, looked up): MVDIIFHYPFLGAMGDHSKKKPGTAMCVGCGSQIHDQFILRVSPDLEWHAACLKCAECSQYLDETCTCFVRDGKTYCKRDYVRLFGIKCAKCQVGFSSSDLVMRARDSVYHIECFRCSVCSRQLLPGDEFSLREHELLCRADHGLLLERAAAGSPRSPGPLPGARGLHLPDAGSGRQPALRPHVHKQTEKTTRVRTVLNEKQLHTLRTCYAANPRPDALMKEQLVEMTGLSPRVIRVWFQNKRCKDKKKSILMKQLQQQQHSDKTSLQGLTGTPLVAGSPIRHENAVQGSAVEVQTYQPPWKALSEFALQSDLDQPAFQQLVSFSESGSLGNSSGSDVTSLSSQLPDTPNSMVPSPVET
UniProt O43824, sequence (O43824 whole entry, looked up): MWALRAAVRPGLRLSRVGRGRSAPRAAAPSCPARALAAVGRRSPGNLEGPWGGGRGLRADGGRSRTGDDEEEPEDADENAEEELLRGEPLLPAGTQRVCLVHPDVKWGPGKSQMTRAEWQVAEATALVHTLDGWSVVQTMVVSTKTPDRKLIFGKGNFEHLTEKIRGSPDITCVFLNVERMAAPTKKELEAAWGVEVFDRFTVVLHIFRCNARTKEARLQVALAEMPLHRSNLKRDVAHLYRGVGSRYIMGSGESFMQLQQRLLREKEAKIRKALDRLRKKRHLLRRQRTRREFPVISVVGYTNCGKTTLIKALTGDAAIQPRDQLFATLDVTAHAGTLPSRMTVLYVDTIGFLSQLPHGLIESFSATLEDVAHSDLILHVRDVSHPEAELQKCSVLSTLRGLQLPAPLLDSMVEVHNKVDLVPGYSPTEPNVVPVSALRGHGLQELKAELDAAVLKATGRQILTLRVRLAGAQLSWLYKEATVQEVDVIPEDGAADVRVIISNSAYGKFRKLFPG

Row | Target | log2 fold change (lapatinib) | log2 fold change (pictilisib) | log2 fold change [1] | log2 fold change (duvelisib) | log2 fold change (gandotinib) | log2 fold change (tozasertib) | log2 fold change (bafetinib) | log2 fold change [2] | log2 fold change (nilotinib) | log2 fold change [3] | log2 fold change (dasatinib) | log2 fold change [4] | log2 fold change [5] | log2 fold change (tipifarnib) | log2 fold change [6] | log2 fold change [7] | log2 fold change (crizotinib) | log2 fold change (doramapimod) | log2 fold change (quisinostat) | log2 fold change [8]
1 | GPA33 (UniProt Q99795) | -0.064 | 0.059 | -0.584 (active) | 0.154 | 0.567 (active) | -0.015 | -0.051 | 0.554 | -0.085 | -0.093 | -0.077 | -0.023 | -0.09 | 0.022 | -0.045 | 0.047 | – | – | – | –
2 | ITPRIP (UniProt Q8IWB1) | – | – | – | 0.179 | – | – | – | – | – | – | -0.017 | – | 0.005 | – | – | 0.06 | – | – | – | –
3 | ITM2B (UniProt Q9Y287) | – | -0.087 | -0.061 | 0.033 | -0.037 | – | -0.032 | 0.138 | 0.012 | -0.028 | 0.023 | -0.002 | -0.031 | -0.012 | – | -0.024 | 0.005 | 0.007 | 0.015 | 0.018
4 | IPP (UniProt Q9Y573) | 0.04 | – | 0.067 | -0.016 | -0.172 | 0.078 | – | 0.074 | – | – | -0.244 | – | 0.03 | – | -0.097 | 0.093 | – | – | – | –
5 | KHK isoform 2 (UniProt P50053) | -0.066 | -0.015 | 0.248 (active) | 0 | -0.058 | 0.018 | 0.001 | -0.163 | -0.004 | 0.035 | -0.075 | -0.02 | -0.035 | -0.043 | -0.018 | -0.023 | -0.032 | 0.031 | -0.021 | -0.019
6 | GLB1 (UniProt P16278) | -0.02 | 0.001 | -0.017 | 0.004 | 0.012 | -0.084 | -0.03 | 0.008 | -0.006 | 0.03 | -0.026 | 0.023 | 0.003 | 0.017 | -0.011 | -0.022 | -0.003 | 0.016 | 0.03 | -0.016
7 | GPN2 (UniProt Q9H9Y4) | 0.041 | – | -0.035 | 0.126 | 0.068 | 0.015 | – | 0.106 | -0.065 | 0.046 | 0.062 | -0.009 | -0.046 | 0.013 | 0.01 | -0.034 | 0.007 | -0.005 | -0.022 | -0.008
8 | HOMER3 (UniProt Q9NSC5) | 0.091 | 0.42 (active) | 0.048 | – | 0.061 | – | 0.234 | -0.072 | – | – | – | – | – | – | -0.023 | – | 0.021 | 0.016 | -0.147 | 0.019
9 | KATNBL1 (UniProt Q9H079) | -0.013 | – | 0.05 | 0.164 | -0.021 | 0.169 | – | 0.01 | -0.057 | -0.143 | 0.068 | -0.159 | -0.073 | 0.198 | 0.017 | 0.023 | -0.066 | -0.069 | 0.035 | 0.158
10 | GSTM2 (UniProt P28161) | -0.024 | -0.011 | 0.121 | -0.067 | -0.042 | 0.02 | -0.011 | -0.079 | 0.124 | -0.007 | 0.027 | 0.007 | -0.005 | 0.064 | -0.052 | -0.019 | – | – | – | –
11 | H3-3A (UniProt P84243) | 0.028 | -0.018 | 0 | – | 0.016 | -0.083 | -0.049 | 0.03 | – | – | – | – | – | – | 0 | -0.093 | 0.046 | -0.062 | 0.014 | 0.032
12 | HNRNPL, A0A3B3ITJ4 | -0.011 | -0.002 | – | – | – | – | -0.083 | – | – | – | – | – | – | – | 0.019 | – | – | – | – | –
13 | IGF2BP2 isoform 6 (UniProt Q9Y6M1) | 0.084 | – | – | – | – | – | – | – | – | – | – | – | – | – | 0.079 | – | – | – | – | –
14 | HNRNPD (UniProt D6RF44) | – | – | – | – | – | – | – | – | -0.03 | 0.11 | – | 0.103 | – | 0.12 | – | – | -0.086 | 0 | -0.061 | -0.353
15 | ISL2 (UniProt Q96A47) | – | 0 | 0.609 (active) | 0.006 | -0.104 | – | -0.055 | -0.096 | – | – | 0.015 | – | 0.053 | – | – | 0.014 | 0.001 | -0.074 | 0.055 | -0.092
16 | HECW2 (UniProt Q9P2P5) | – | – | – | -0.088 | – | 0.165 | – | – | -0.147 | 0.021 | -0.031 | -0.092 | -0.103 | -0.041 | – | 0.126 | -0.075 | 0.24 | -0.513 (active) | -0.035
17 | HYDIN (UniProt Q4G0P3) | 0.037 | – | – | 0.179 | – | 0.041 | – | – | – | – | -0.034 | – | 0.219 | – | -0.282 | – | – | – | – | –
18 | HNRNPM (UniProt M0QZM1) | – | 0.076 | – | -0.06 | – | 0.075 | -0.243 | – | – | – | -0.022 | – | -0.163 | – | – | – | -0.07 | -0.017 | 0 | -0.012
19 | IRS2 (UniProt Q9Y4H2) | -0.128 | 0.023 | -0.578 (active) | 0 | 0.296 | – | 0.031 | 0.307 | -0.05 | -0.044 | -0.018 | -0.071 | -0.074 | -0.071 | 0.062 | 0.112 | -0.186 | 0.019 | -0.15 | 0.142
20 | GTPBP6 (UniProt O43824) | – | – | 0.149 | -0.003 | 0.156 | 0.023 | – | -0.023 | – | – | -0.025 | – | 0.136 | – | – | – | – | – | – | –
21 | HMGA1 isoform 2 (UniProt P17096) | -0.005 | – | 0.731 (active) | -0.011 | -0.26 | – | – | -0.491 | 0.209 | 0.014 | 0.091 | 0.395 | -0.099 | 0.168 | -0.064 | -0.101 | 0.125 | -0.274 | 0.289 | -0.018
